The text below walks through data of PubChem BioAssay AID2391 (Southern Research Specialized Biocontainment Screening …, 2010).

Among all 310,000 compounds or so, about 410 (0.13%) were called active. Inconclusive results (about 2%) are left out. Only a sample is shown. Measured potencies and affinities stand elsewhere. Unmarked numbers belong to inactive results. The rule behind the calls is not given here.

The nature of the assay: RSV antiviral activity via CPE protection, HEp-2 cells, primary 10 µM value included (AID 2391). As to conditions: RSV-induced CPE inhibition, at 10 µM, stronger effect = higher value.
Regarding `Cn1c(COc2nnc(-c3ccc(Cl)cc3)c3ccccc23)nc2ccccc21`, the CPE inhibition was 5.55%.
With `Cc1nnc(OCc2nc3ccccc3n2C)c2ccccc12` the figure was 6.77%; with `CCC(CC)c1nnc(NC(=O)c2c(C)nn(Cc3ccccc3Cl)c2C)s1`, 10.8%; with `CC(=O)Nc1ccc(NC(=O)c2c(C)nn(Cc3ccccc3Cl)c2C)cc1`, 1.12%.
For `COc1ccc(-c2nc(N=Nc3ccc(O)cc3)n[nH]2)cc1` the value was 9.37%; for `CN(C)S(=O)(=O)c1cc(NC(=O)CN2CCN(c3ccc(O)cc3)CC2)ccc1Cl`, 0.75%.
Turning to `OC1CCN(c2cc(-c3ccccc3)nc3cc(-c4ccc(F)cc4)nn23)CC1`, the CPE inhibition was 5.15%.
For `COc1cccc(-c2cc3nc(-c4ccccc4)cc(N4CCCC(O)C4)n3n2)c1` (configuration not stated) the value was 14.1%.
For `C=CCOC(=O)C(C#N)c1nc2ccccc2nc1N1CCN(c2ccccc2OC)CC1` (configuration not stated), the CPE inhibition is 0.49%.
With `C/C(=N\O)c1ccc2[nH]ccc2c1` the figure was 5.17%; with `CC(=O)Nc1ccc2[nH]ccc2c1`, -0.73%.
With `COc1ccc(OC)c(NC(=O)c2cccc(S(=O)(=O)N(Cc3ccccc3)c3ccccc3OC)c2)c1` the figure was 2.42%; with `Cc1nc2ccc(N=NC3=C(O)CC(C)(C)CC3=O)cc2s1`, 2.75%.
For `COc1ccccc1OCCn1cc(C=O)c2ccccc21` the value was -0.05%.
Turning to `O=C(Nc1ccc(F)c([N+](=O)[O-])c1)c1cccs1`, the CPE inhibition is 4.17%.
With `O=C(NC(Cc1c[nH]c2ccccc12)C(=O)N/N=C/c1ccc(Br)cc1)c1cccs1` (configuration not stated) the figure was -2.58%.
For `O=C(NC(Cc1c[nH]c2ccccc12)C(=O)O)c1cccs1` (configuration not stated) the value was -1.85%.
For the compound `O=C(NC(Cc1c[nH]c2ccccc12)C(=O)N/N=C/c1cccc2ccccc12)c1cccs1` (configuration not stated), the CPE inhibition was 18.5%.
For `O=C(NC(Cc1c[nH]c2ccccc12)C(=O)N1CCOCC1)c1cccs1` (configuration not stated) the value was -0.02%; for `COC(=O)C(Cc1c[nH]c2ccccc12)NC(=O)c1cccs1` (configuration not stated), 1.21%; for `CC1(C)CC(=O)c2cc(C(=O)NC3CCSC3=O)c(=O)n(-c3ccc(Cl)cc3)c2C1` (configuration not stated), 0.72%.
With `O=S(=O)(Nc1ccccc1)c1cccc2nsnc12` the figure was 1.2%.
With `CCc1ccc(N2CC(C(=O)OCC(=O)NNC(=O)c3ccccc3)CC2=O)cc1` (configuration not stated) the figure was 1.46%; with `COc1cccc(NC(=O)C(NCC(C)(C)CN(C)C)c2ccccc2)c1` (configuration not stated), 1.08%; with `CC1(C)Cc2cccc(C(=O)Nc3ccc(Cl)cc3)c2O1`, 13.1%.
Regarding `CC1CCN(C(=O)COC(=O)Cc2c[nH]c3ccccc23)CC1`, the CPE inhibition is -0.07%.
For `CCOC(=O)N1CCc2c(sc3c2c(=O)n(-c2ccc(CC)cc2)c(=O)n3CC(=O)NCC2CCCO2)C1` (configuration not stated) the value was -1.83%; for `COc1cc([N+](=O)[O-])cc(/C=N/NC(=O)C(C)Nc2cccc3ccccc23)c1O` (configuration not stated), 7.79%; for `O=C(CNc1cccc2ccccc12)N/N=C/c1ccc([N+](=O)[O-])cc1`, 0.72%.
For `Cc1cccnc1NC(=S)Nc1ccc(F)cc1F` the value was 1.49%; for `COC(=O)[C@@H]1[C@@H](C)N(Cc2ccccc2)C(=O)N[C@H]1c1cccc(C(F)(F)F)c1`, 3.75%.
With `Cc1cc2nc3n(c2cc1C)CCCN3` the figure was 5.29%; with `CCOC(=O)c1cc(-c2ccccc2)sc1NC(=O)C(C)(C)C`, 0.09%; with `O=C(Nc1sc(-c2ccccc2)cc1C(=O)O)c1ccccc1`, 7.6%.
Turning to `COc1ccc(-c2cc(-c3ccc(C)cc3)nc(SCc3nnc(-c4ccccc4)o3)c2C#N)cc1OC`, the CPE inhibition is 2.51%.
For `Cc1ccc(OCCOC(=O)c2cccc(S(=O)(=O)N3CC(C)OC(C)C3)c2)cc1` (configuration not stated) the value was 3.28%; for `COc1ccc(-n2c(C)cc(/C=C3\C(=N)N4N=C(CC(=O)N5CCOCC5)SC4=NC3=O)c2C)cc1`, 3.44%.
With `COc1cccc(-n2c(C)cc(/C=C3/C(=N)N4C(=NC3=O)SN=C4S(C)(=O)=O)c2C)c1` the figure was 16.5%; with `COc1ccc(OC)c(-n2c(C)cc(/C=C3\C(=N)N4N=C(CC(=O)N5CCOCC5)SC4=NC3=O)c2C)c1`, 17%; with `COc1ccc(/C=C2\C(=N)N3N=C(CC(=O)N4CCOCC4)SC3=NC2=O)cc1`, -0.02%.
For the compound `Cc1cc(/C=C2/C(=N)N3C(=NC2=O)SN=C3S(C)(=O)=O)c(C)n1-c1ccc(F)cc1`, the CPE inhibition was 7.04%.
For `Cc1cc(/C=C2\C(=N)N3N=C(CC(=O)N4CCOCC4)SC3=NC2=O)c(C)n1-c1ccccc1` the value was 7.24%; for `CCC1=NN2C(=N)/C(=C\c3cccn3-c3ccc(OC)cc3)C(=O)N=C2S1`, 5.71%; for `O=C(N/N=C/c1ccc(Cl)cc1)C(=O)N1CCCCCC1`, -0.12%.
With `O=C(NCc1ccco1)/C(=C\c1cccs1)NC(=O)c1ccco1` the figure was -0.55%; with `Nc1nc(N2CCCCC2)nc(N2CCCCC2)n1`, 0.85%; with `NS(=O)(=O)c1ccc(CNS(=O)(=O)c2ccc3c(c2)OCCO3)cc1`, 2.01%.
With `Cc1cc(=O)oc2cc(NC(=O)c3cccc(F)c3)ccc12` the figure was 4.53%; with `Clc1ccc(-n2c(SCc3nc4ccccc4[nH]3)nnc2-c2ccncc2)cc1`, 0.34%.
In the case of `CC(=O)NC(c1ccc(F)cc1)c1cccnc1` (configuration not stated), the CPE inhibition is 1.45%.
On to `CCc1nc(SCC(=O)c2cccc([N+](=O)[O-])c2)n[nH]1`, for which the CPE inhibition was 1.44%.
For `CC(=O)C1=C(C)N(Cc2ccccc2)C(=O)N[C@@H]1c1cccc(C(F)(F)F)c1` the value was 0.41%; for `CC(=O)C1=C(C)N(Cc2ccccc2)C(=O)N[C@H]1c1cccc(C(F)(F)F)c1`, 4.45%; for `CCN1C(=O)N[C@@H](c2ccc(Br)cc2)C(C(=O)OC)=C1C`, 5.67%.
For `CCN1C(=O)N[C@H](c2ccc(Br)cc2)C(C(=O)OC)=C1C` the value was 0.05%; for `COC(=O)C1=C(C)N(Cc2ccccc2)C(=S)N[C@H]1c1ccccc1`, 14.1%.
For `COC(=O)C1=C(C)N(Cc2ccccc2)C(=O)N[C@H]1c1cccc(F)c1` the value was 3.4%.
